Only some compounds are listed: those with a hit (about 14% of all), similar ones and a draw of the others.
USP17 block: inhibitors of human USP17 deubiquitinase. purified USP17, Ub-rhodamine cleavage fluorescence, 3 h. inhibition, % at 50 µM. 47,000 tested, 6.5% active
USP10 inh: inhibitors of human USP10 deubiquitinase; purified USP10, Ub-rhodamine fluorescence, 60 min; inhibition, % at 20 µM; 47,000 tested, 1.1% active; Ubiquitin carboxyl-terminal hydrolase 10 (Homo sapiens), Q14694; AID 1645856, 2021
USP28 inh: inhibitors of human USP28 deubiquitinase. Ubiquitin carboxyl-terminal hydrolase 28 (Homo sapiens), Q96RU2. purified USP28, Ub-rhodamine cleavage fluorescence, 30 min. inhibition, % at 25 µM. 47,000 tested, 3% active
USP8 inh: inhibitors of human USP8 deubiquitinase. 47,000 tested, 4.2% active. inhibition, % at 20 µM. purified USP8, Ub-rhodamine cleavage fluorescence, 30 min
USP30 inh: inhibitors of human USP30 deubiquitinase; Ubiquitin carboxyl-terminal hydrolase 30 (Homo sapiens), Q70CQ3; AID 1645860, 2021; inhibition, % at 25 µM; 47,000 tested, 5.3% active; purified USP30, Ub-rhodamine cleavage fluorescence
An asterisk follows results filed as active; / = no result shown. No stated cut-off is given here; in the data, active means inhibition above about 30%; inactive means the rest.

SMILES | USP17 block | USP10 inh | USP28 inh | USP8 inh | USP30 inh
Cc1cccc(-c2nnc(SCc3nc4ccccc4[nH]3)n2C)c1 | 3 | -1 | 10 | 0 | 10
COc1cc(NC(=O)CCC(=O)Nc2ccc3nc(N4CCOCC4)cc(C)c3c2)cc(OC)c1OC | 16 | 2 | 12 | 13 | 28
Cc1cc(-c2ccc(S(=O)(=O)NCCc3ccccc3)s2)on1 | 29 | 6 | 20 | 20 | 35*
CSc1ccc(CNC(=O)Cn2nc(C)c3c(C)n(-c4ccccc4)nc3c2=O)cc1 | 40* | 46* | 9 | 89* | 10
CC(C)c1ccc(N2CCN(Cc3ccc(F)cc3F)C2=O)cc1 | -13 | 4 | 21 | 1 | 8
NS(=O)(=O)c1cccc(NCc2nc3scc(-c4ccccc4)c3c(=O)[nH]2)c1 | 43* | 0 | 48* | 6 | 32*
COc1ccccc1-c1cc2n(n1)CCN(Cc1ccc(C)c(C)c1)C2 | -8 | 5 | -12 | -17 | -7
Cc1cccc(-c2nnn3c2nc(NCC2CCCO2)c2ccccc23)c1 (centres undefined) | 58* | 26 | 3 | 67* | 66*
O=C(CCc1cccnc1)N1CCCC2(CCCN2Cc2cccc(F)c2)C1 (centres undefined) | 11 | -3 | 9 | -81 | 44*
O=C1CC(c2ccccc2)n2nc(NC(=O)c3ccccc3F)nc2N1 (centres undefined) | -1 | 0 | -5 | 44* | 0
CCn1c(=O)c(-c2ccc(C(=O)Nc3ccccc3F)cc2)nc2cccnc21 | 48* | -6 | 7 | 0 | 10
CC1=C[C@@H]2/C=C(\C)CCC(=O)C(=O)/C=C/C(=O)[C@]23C(=O)N[C@@H](CC(C)C)[C@@H]3[C@@H]1C | -10 | -13 | -16 | -26 | -51
Cc1c(Cl)cccc1NC(=O)c1[nH]nc2c1COc1ccccc1-2 | -31 | 2 | -54 | 35* | -182
O=C(NC1CCN(Cc2ccccc2)CC1)c1[nH]nc2c1CCc1ccccc1-2 | -7 | 1 | 62* | 0 | -49
COc1ccc(NC(=O)COc2cccc3c2CCNC3=O)cc1OC | 19 | 1 | 9 | 0 | 9
CCOC(=O)c1ccccc1NC(=O)CSc1cn(CC(=O)N2CCC(C)CC2)c2ccccc12 | 21 | 8 | / | 6 | /
COc1cccc(CC(=O)N2CCN(S(=O)(=O)c3c(C)nn(C)c3C)CC2)c1 | 4 | 1 | 0 | 4 | 5
Cc1noc(-c2cc(=O)n(CC(=O)Nc3cc(F)cc(F)c3)c3ccccc23)n1 | -13 | 0 | -16 | -7 | -1
COc1ccc(NC(=O)Cn2c(C)cc(=O)n3nc(-c4cccc(C)c4)nc23)cc1 | 16 | 47* | 3 | 64* | 31*
O=C1COc2ccccc2C/C=C/CC2(CCN(C(=O)c3cnccn3)CC2)CN1 | -33 | -10 | -37 | -19 | -165
Cc1cc(NC(=O)c2nnn(-c3ccc(Cl)cc3)c2C)no1 | 9 | 5 | 7 | 13 | 17
COc1ccccc1CNC(=O)c1cc(CN2CCOCC2)on1 | 12 | 0 | 9 | -2 | 4
Clc1ccccc1-c1cnc2sc(NCCc3ccccn3)nn12 | 13 | 5 | 28 | -2 | 33*
COc1ccc(S(=O)(=O)N(Cc2ccco2)Cc2cc3ccccc3[nH]c2=O)cc1 | 11 | 25 | 28 | -16 | 42*
COc1ccc2cc3c(nc2c1)OC(=O)N(Cc1ccccc1)C3 | 29 | 5 | 23 | 32* | 39*
SMILES | USP17 block | USP10 inh | USP28 inh | USP8 inh | USP30 inh
Cc1ccc(NC(=O)c2nnn(-c3ccccc3)c2C)c(C)c1 | 7 | 4 | -6 | 5 | 1
COCCn1c(SCC(=O)c2ccc(NC(C)=O)cc2F)nc2ccccc21 | 28 | 6 | 19 | 32* | 2
O=C(Oc1ccc(-c2nccc(-c3cccs3)n2)cc1)c1ccco1 | 49* | 5 | 21 | 36* | 25
Oc1cc(OCCN2CCOCC2)ccc1-c1[nH]ncc1-c1ccc(Cl)cc1 | 24 | 2 | -11 | 84* | -4
Cc1ccc(Cn2c(C(=O)O)c(CNCc3cccc(Cl)c3)c3ccc(C)cc32)cc1 | 13 | 25 | 33* | -7 | 43*
O=S(=O)(c1ccccc1)c1cnc(-c2ccccc2)nc1Oc1ccc(F)cc1F | 15 | 2 | 13 | 12 | 36*
COc1ccccc1-c1noc2ncnc(NCCN3CCC(C)CC3)c12 | -2 | 2 | 1 | 4 | -13
COc1ccccc1NC(=O)c1nc(-c2cn(-c3ccc(F)cc3)nn2)no1 | / | 21 | -11 | 57* | -3
O=C1CS(=O)CN1c1ccc(F)cc1 (centres undefined) | 10 | -1 | 15 | 21 | 16
COc1ccccc1NC1CC2(Cc3ccccc3CN(C)C2=O)C1 (centres undefined) | -1 | 0 | 0 | 0 | -15
O=C(c1cnco1)N1CCCC(c2ncc(Cc3cccc(Cl)c3)o2)C1 (centres undefined) | 16 | -3 | 9 | 6 | 6
COc1ccc(NC(=O)Cn2c(=O)n(-c3ccc(CC(=O)NCc4ccco4)cc3)c(=O)c3ccccc32)cc1Cl | 12 | 61* | -9 | 75* | -1
Cc1cccc(NC(=O)Cn2c(-n3nc(C)cc3C)nc3c(c2=O)CCC3)c1 | 37* | 0 | 0 | -17 | 2
COc1ccc2c(ccn2CC(=O)NC(C)CCc2ccccc2)c1 (centres undefined) | 1 | -4 | 2 | 6 | -16
O=C(NC1CCCCC1)N1CCN(c2ncccc2-c2nnc(C3CC3)o2)CC1 | 0 | 2 | 8 | 3 | 13
O=C1CC(c2nc3ccccc3n2CCOc2ccccc2)CN1Cc1ccccc1 (centres undefined) | 7 | -3 | 5 | -2 | 22
Nc1nccc(-c2ccc3c(c2)CCC3)n1 | -5 | -1 | -8 | -3 | -16
Cn1c(COc2cccc3cccnc23)nnc1SCC(N)=O | -8 | 0 | -13 | 2 | -20
COc1ccc(S(=O)(=O)N(Cc2cccnc2)Cc2cc3ccccc3[nH]c2=O)cc1 | -21 | 0 | -15 | -37 | -26
CCOc1ccc(Nc2cc(C(=O)NCCc3ccccc3)c3ccccc3n2)cc1 | 56* | 15 | -10 | -1 | 12
Cc1ccc(S(=O)(=O)c2cnc(-c3ccccc3)nc2Oc2ccc(Cl)cc2C)cc1 | 12 | 4 | 9 | 20 | 24
Cc1noc(-c2ccnc(-n3cnc(C(=O)NC(C)c4ccccc4)c3)c2)n1 (centres undefined) | 3 | 0 | 7 | 8 | 14

Screens from PubChem BioAssay.
